Assay outcomes: PubChem BioAssay, several laboratories
Mdm2-MdmX inh: inhibitors of human Mdm2/MdmX interaction; O15151+Q00987; SaOS-2 split-luciferase Mdm2/MdmX complementation, luminescence; inhibition, % at 8 µM; 330,000 tested, 3% active; AID 485346;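 active = inhibition of at least 50% at 8 µM in the primary screen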
CSC inhib: cancer stem cell inhibition | cancer stem cell-like cells viability, luminescence | inhibition, % at 7.5 µM | 300,000 tested, 1.1% active; in the data active = inhibition above about 75%; tested in HMLE shEcad cells
Calb FLC: affects C. albicans growth with fluconazole | C. albicans CaCi-2 (fluconazole-resistant clinical isolate) + fluconazole, Alamar Blue growth, 48 h | growth inhibition, % (test concentration not listed) | 300,000 tested, 0.57% active;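 active = growth inhibition above about 58% in most replicates, limit read from the data, passing the limit was not always enough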;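 also: all wells also contain fluconazole at 8 µg/ml as a sub-toxic cotreatment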
SKKanGAS inh: inhibitors of SKKanGAS S. pyogenes growth in kanamycin (SK-promoter or general growth effect); BacTiter-Glo, 6 h; 300,000 tested, 1.3% active; inhibition, % at 7.5 µM; AID 1662;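 active = mean replicate score, as percent of positive control median, at least 50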;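 also: strain carries kanamycin resistance gene driven by streptokinase promoter and grows in 40 µg/ml kanamycin; loss of luminescence reflects streptokinase promoter inhibition or plain growth inhibition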
Beta apoptosis: blocks beta cell apoptosis | AID 435005 | INS-1E cytokine-induced death, ATP luminescence, 48 h; percent of positive-control rescue, neutral wells zero | protection from apoptosis, % (no concentration beside the values) | 300,000 tested, 0.8% active;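 active = Every replicate reaches about 75%, or at least half do and their mean reaches it too, limit read from the data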;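 also: higher means more ATP so stronger rescue from cytokine killing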
MPTP block: inhibitors of mitochondrial permeability transition pore; inhibition, % at 10 µM; AID 602449; 360,000 tested, 1.4% active; isolated mouse mitochondria, Ca2+ swelling absorbance, 30 min;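 active = inhibition of 50% or more, scaled per plate between neutral and stimulator controls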
MPTP counter: Rhodamine 123 counter-screen of mitochondrial pore hits; shares compounds with MPTP block; isolated mitochondria, membrane potential, Rhodamine 123 fluorescence; inhibition, % at 10 µM; 5,000 tested, 78% active; in the data active = inhibition above about 22%
MPTP abs DR: dose response confirmation of mitochondrial permeability transition pore inhibitors. 780 tested, 58% active. isolated mitochondria swelling, absorbance. shares compounds with MPTP block. IC50, µM; in the data active = IC50 below about 20 µM
MPTP counter DR: counter-screen for mitochondrial permeability transition pore inhibitors, dose response | 780 tested, 49% active | shares compounds with MPTP block | IC50, µM | isolated mitochondria counterscreen, fluorescence read-out | AID 651564; in the data active = IC50 below about 80 µM
Numbers stand for hits; – = inactive; ? = inconclusive; · = no result shown; ! = repeats disagree. Hits are enriched below; roughly 5.4% of the tested compounds scored in any of these assays.

SMILES	Mdm2-MdmX inh	CSC inhib	Calb FLC	SKKanGAS inh	Beta apoptosis	MPTP block	MPTP counter	others
CC(C)N(CCC(=O)c1ccc2ccccc2c1)Cc1ccccc1	–	75	·	·	–	99	–
CC(C)(O)/C=C/C(=O)[C@](C)(O)C1[C@H](O)C[C@@]2(C)C3CC=C4C(C=C(O[C@@H]5O[C@H](CO)[C@@H](O)[C@H](O)[C@H]5O)C(=O)C4(C)C)[C@]3(C)C(=O)C[C@]12C (some centres not stated)	–	–	·	·	–	–	·
CCCOc1ccc(CSCCNC(=S)Nc2ccccc2)cc1	–	77	–	–	–	95	94
O=C(c1ccccc1)c1ccc(OCCOCCN2CCN(Cc3ccccc3)CC2)cc1	–	–	–	–	–	84	–	MPTP abs DR=18;MPTP counter DR=27
COc1cccc(C2/C(=C(/O)c3ccccc3)C(=O)C(=O)N2Cc2ccco2)c1 (configuration not stated)	–	–	–	–	–	–	·
NS(=O)(=O)c1ccc(N=Nc2c(O)ccc3ccccc23)cc1	–	–	–	–	–	–	·
On1c2c(c3c4nonc4ccc31)CCCC2	–	–	–	–	–	·	·
Cc1cccc(-c2nnc3n2N=C(c2ccccc2Br)CS3)c1	–	–	–	–	–	–	·
O=C(NCc1nnc(SCC(=O)N2CCCCC2)o1)c1c(F)cccc1F	–	–	–	–	–	–	·
CC(C)c1ccc(NC(=O)NCc2ccc(F)cc2)cc1	–	–	–	–	–	61	86
N#Cc1cccc(NC(=O)CSc2ccc3c4c(cccc24)C(=O)c2ccccc2-3)c1	·	–	–	–	–	–	·
O=C(C=P(c1ccccc1)(c1ccccc1)c1ccccc1)c1ccccc1-c1ccccc1C(=O)C=P(c1ccccc1)(c1ccccc1)c1ccccc1	·	·	·	·	·	94	99
CCOC(=O)c1ccc(NC(=S)NCc2ccc(F)cc2)cc1	–	–	–	–	–	88	82
Cc1ccc(CNC(=S)NC2CCC(C(C)(C)C)CC2)cc1 (configuration not stated)	–	–	–	66	–	51	106
O=C(NCc1nnc2n1CCCCC2)c1ccc(Cl)cc1Cl	–	·	–	–	–	–	·
Cc1oc(-c2cccc(F)c2)nc1CN1CCCCC1CCc1ccccn1 (configuration not stated)	–	–	–	–	–	–	·
O=C(N/N=C/c1ccc(O)c(O)c1)NC12CC3CC(CC(C3)C1)C2	–	–	–	–	–	–	·
CCCCCCc1cc2cc(-c3nnc(-c4ccccc4OC)o3)c(=O)oc2cc1O	–	?	–	–	·	84	–
Cc1noc(C)c1C(=O)Nc1sc(C)c(-c2ccccc2)c1C#N	–	·	–	–	–	74	80
COC(c1ccccc1)c1nnc(CCC(=O)N(C)Cc2cccc(-n3cccn3)c2)o1 (configuration not stated)	–	–	–	–	–	–	·
COc1ccc(C2OC(=O)C(C)(C)C(=O)C2(C)C)cc1OC (configuration not stated)	–	–	–	–	–	–	·
C=CCn1c(=NC(=O)c2ccc(S(=O)(=O)N3CCc4ccccc4C3)cc2)sc2cc(S(N)(=O)=O)ccc21	–	·	?	–	–	–	·
CC[C@@](C)(NS(=O)(=O)OCC(Cl)(Cl)Cl)c1ccccc1	–	–	–	–	–	–	·
Cc1ccc(NC(=O)c2ccccc2N2C(=O)C3C4C=CC(C5CC45)C3C2=O)cc1C (configuration not stated)	–	–	–	–	–	–	·
CC[C@]12c3[nH]c4cc(-c5ccco5)ccc4c3CCN1C(=O)[C@@H](CC(=O)NCC13CC4CC(CC(C4)C1)C3)C[C@@H]2C(=O)N1CCN(C(=O)c2ccco2)CC1	–	·	·	·	·	–	·
SMILES	Mdm2-MdmX inh	CSC inhib	Calb FLC	SKKanGAS inh	Beta apoptosis	MPTP block	MPTP counter	others
CCCn1nc(C(=O)Nc2cc(S(=O)(=O)Nc3ccc(OC)cc3)ccc2O)c2ccccc2c1=O	–	–	·	·	–	–	·
CCCCCCCCCC[n+]1cccc2c3ccccc3ccc21	·	·	100.8	?	·	96.4	97.4
COc1ccc(CCNC(=O)C2CCN(S(=O)(=O)c3ccc(NC(C)=O)cc3)CC2)cc1OC	–	–	–	–	–	–	·
Cc1ccc(/C([O-])=C(/C(=S)NCc2ccc3c(c2)OCO3)[n+]2ccc(N(C)C)cc2)c(C)c1	–	–	–	–	–	–	·
CCCn1c(CN2CCN(c3cccc(Cl)c3)CC2)nc2c1c(=O)n(C)c(=O)n2C	–	–	–	–	–	78	80
CCc1ccccc1OC[C@@H](O)CN[C@H]1CCCc2ccccc21	–	–	·	·	–	104	–	MPTP abs DR=5.5;MPTP counter DR=15
CCOC(=O)c1ccc(N2CCN(c3ccc(F)cc3)CC2)c(NC(=O)Nc2cccc(OC)c2)c1	–	·	–	–	–	92	84
O=S(=O)(c1ccccc1)N1CCC(O)(CSc2ccc(Cl)cc2)CC1	–	–	–	–	–	98.0	84.4
Cc1ccccc1NC(=S)NC(NC(=O)c1ccco1)C(Cl)(Cl)Cl (configuration not stated)	–	–	–	–	–	–	·
CC1Sc2ccc(S(=O)(=O)NCc3ccccc3)cc2NC1=O (configuration not stated)	–	–	–	–	–	–	·
CC[C@H](C)[C@@H](C(=O)NCCCCCCCCCCC(=O)N1CCN(C(=O)OC(C)(C)C)CC1)n1cc(CCCCCNC(=O)OC(C)(C)C)nn1	–	–	·	·	101	87	22
COc1ccccc1-n1cnc2cc(NS(=O)(=O)c3ccc(Br)cc3)ccc21	–	–	–	–	–	54.9	50.2
CCc1ccc(NC(=O)Nc2cccc(OC)c2)cc1	–	·	–	–	–	63.0	77.3
CCN(CC)C(=O)OCc1c(-c2cccc(OC)c2)ncc2ccccc12	–	–	·	·	–	–	·
CCN(CC)C(=O)[C@H]1C[C@H](CC(=O)NCC23CC4CC(CC(C4)C2)C3)C(=O)N2CCc3c([nH]c4ccc(Cl)cc34)[C@]12C	–	·	·	·	·	–	·
CN(C)CCNS(=O)(=O)c1ccc(N2CCN(c3ccc(F)cc3)CC2)c([N+](=O)[O-])c1	–	–	–	–	–	50	–	MPTP abs DR=7.1;MPTP counter DR=20
Cc1cc(OC(=O)c2c(C)cc(OC(=O)c3c(C)cc(O)cc3O)cc2O)cc(O)c1C(=O)O	–	–	–	–	–	72	67
COCCCNCCOCCOc1ccc(Cl)cc1C(C)(C)C	–	–	–	–	–	61	–	MPTP abs DR=4.3;MPTP counter DR=–
N=c1n(CCN2CCOCC2)c2ccccc2n1CC(=O)c1ccc(Cl)c(Cl)c1	–	–	–	–	–	–	·
Cc1cc(N2CCCC2=O)cc(C)c1S(=O)(=O)NCCOc1ccccc1	–	–	–	–	–	–	·
COc1ccc(CCNC(=O)CN(c2cc([N+](=O)[O-])ccc2OC)S(C)(=O)=O)cc1	–	–	–	–	–	–	·
OCCN1CCN(C(=S)Nc2cccc(C(F)(F)F)c2)CC1	–	–	–	–	–	94!	82
